What all share (conditions): concentration: 1 μM, replicates: in singlicate; n = 1
Assay [1] deals with T1, HASPIN.
T1 construct: gene GSG2

In assay [2] the test system is HCK.
Assay [3] deals with HIPK1.
Assay [4] deals with HIPK2.
Assay [5] concerns HIPK3.
For assay [6], the system named is HIPK4.
In assay [7] the test system is HPK1.
The test system of assay [8] is HUNK.
Assay [9] relates to ICK.
Assay [10] relates to IGF1R.
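Also: KINOMEscan kinase panel screen.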

As to `Cc1ccc(-c2ccc3occ(-c4ccc(S(C)=O)cc4)c3c2)nn1` (stereo not drawn), the “%Inh” value in [1] was determined as 42%; in assay [2] it was 0%; in assay [3] it was 42%; in assay [4] it was 2%; in assay [5], 0%; in [6] it was 0%. Also, the “%Inh” value in assay [7], in [8], in assay [9] and in assay [10] was 0% each time.
Regarding `COc1cccc(C2=C(Nc3cccc(O)c3)C(=O)NC2=O)c1` [SB-390771], the “%Inh” value is 4% in [1]; 0% in [2]; 0% in assay [3]; 0% in assay [4]; 29% in assay [5]; 0% in assay [6]. Moreover, the “%Inh” value in [7] is 51%; in [8], 0%; in assay [9], 3%; in assay [10], 19%.
On to `CCn1cnc2c(NCc3ccccc3)ncnc21` [SKF-96418], for which the “%Inh” value in assay [1] is on record as 10%; in assay [2] it was 9%; in [3], 27%; in assay [4], 9%; in assay [5], 33%; in [6] it was 33%. Besides, the “%Inh” value in [7] is recorded as 0%; in assay [8] it was 48%; in assay [9], 0%; in [10] it was 0%.
As to `c1ccc(Oc2ccc(Nc3ccnc4cc(-c5ccc(CN6CCCCC6)o5)ccc34)cc2)nc1` [GW567143], the “%Inh” value in assay [1] was determined as 6%; in assay [2], 79%; in assay [3], 0%; in assay [4], 0%; in [5] it was 8%; in [6], 0%. For the same compound, the “%Inh” value in assay [7] was found to be 20%; in assay [8] it was 0%; in assay [9], 0%; in assay [10] it was 15%.
With `Fc1cc(Cl)ccc1Nc1ccnc2cc(-c3ccc(CN4CCOCC4)o3)ccc12` [GW560109], the “%Inh” value was determined as 0% in [1]; 96.7% in [2]; 0% in assay [3]; 0% in assay [4]; 26% in assay [5]; 0% in assay [6]. The “%Inh” value is on record as 27% in assay [7], 62% in assay [8], 0% in assay [9] and 12% in assay [10].
Consider `CN(C)CCNS(=O)(=O)c1ccc(-c2ccnc3[nH]ccc23)cc1` [GSK977620], for which the “%Inh” value was 84% in assay [1]; 0% in assay [2]; 82% in assay [3]; 82% in assay [4]; 90.5% in [5]; 43% in assay [6]. Moreover, the “%Inh” value is 42% in [7], 0% in assay [8], 5% in assay [9] and 2% in assay [10].
As to `CC(=O)Nc1cn2nc(Oc3cccc(NC(=O)c4cccc(C(F)(F)F)c4)c3)ccc2n1`, the “%Inh” value is recorded as 0% in [1]; 98.2% in assay [2]; 35% in assay [3]; 0% in [4]; 0% in assay [5]; 19% in assay [6]. In addition, the “%Inh” value in assay [7] stood at 59%; in [8] it was 43%; in [9], 0%; in assay [10], 8%.
For `CN1CCN(Cc2ccc(NC(=O)Nc3ccc(N(C)c4ccnc(Nc5ccc(CS(C)(=O)=O)cc5)n4)cc3)cc2)CC1.Cl` [GW827654], the “%Inh” value is recorded as 19% in assay [1]; 47% in [2]; 83% in assay [3]; 82% in assay [4]; 91.9% in [5]; 90.9% in assay [6]. Besides, the “%Inh” value amounted to 99.6% in [7], 0% in [8], 71% in [9] and 0% in assay [10].
On to `COc1cccc(CC(=O)N2CCc3cc(-c4cn(C)c5ncnc(N)c45)ccc32)c1` [GSK2608899], for which the “%Inh” value in assay [1] is listed as 0%; in [2] it was 0%; in assay [3] it was 0%; in [4] it was 0%; in assay [5], 22%; in assay [6] it was 56%. The “%Inh” value in [7] is 55%; in assay [8] it was 3%; in [9], 6%; in assay [10], 17%.
